According to ChEMBL document CHEMBL3988442, “University of Dundee, Small-Polar-MMV Screening Library” (2021):
Where “and” joins values, the source holds several entries; their conditions need not be identical. Identical values can stand only once. For part of these data: Results with a measured potency or affinity are listed apart.

Assays:
[1] = target: T1, Methionyl-tRNA synthetase, putative (Leishmania donovani (strain BPK282A1)) (UniProt E9BF75); assay: Leishmania donovani Methionine tRNA synthetase (LdMetRS):v7. Dose response assay; type: functional; design: conc 80 nM, time 150 minutes
T1 sequence (whole entry): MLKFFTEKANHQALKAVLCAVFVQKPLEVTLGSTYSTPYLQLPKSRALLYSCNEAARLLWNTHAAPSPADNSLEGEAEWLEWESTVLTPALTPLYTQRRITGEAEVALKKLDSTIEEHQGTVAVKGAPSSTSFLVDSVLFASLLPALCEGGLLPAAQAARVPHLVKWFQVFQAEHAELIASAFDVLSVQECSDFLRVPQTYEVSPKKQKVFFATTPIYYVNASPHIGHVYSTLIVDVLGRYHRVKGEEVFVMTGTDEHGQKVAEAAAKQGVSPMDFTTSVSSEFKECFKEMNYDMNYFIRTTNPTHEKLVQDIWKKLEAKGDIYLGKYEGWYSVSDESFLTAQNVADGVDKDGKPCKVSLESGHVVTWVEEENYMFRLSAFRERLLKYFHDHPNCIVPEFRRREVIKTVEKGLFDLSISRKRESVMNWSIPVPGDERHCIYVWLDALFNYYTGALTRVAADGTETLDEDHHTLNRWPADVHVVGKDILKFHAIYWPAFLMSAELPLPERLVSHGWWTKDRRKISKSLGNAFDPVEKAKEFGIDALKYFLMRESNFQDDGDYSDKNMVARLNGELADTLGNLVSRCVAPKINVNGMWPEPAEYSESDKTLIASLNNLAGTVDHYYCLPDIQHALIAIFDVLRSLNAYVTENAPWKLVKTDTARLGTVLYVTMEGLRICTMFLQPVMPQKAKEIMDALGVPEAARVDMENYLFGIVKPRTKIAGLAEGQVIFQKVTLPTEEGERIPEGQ

[2] = target: Protein translocase subunit SecA (Escherichia coli (strain K12)) (UniProt P10408); assay: Assay to Identify E. coli SecA ATPase Inhibitors; type: functional; design: scale not given: direction of the effect not stated beside the values; details: 30 µM
Chain of Protein translocase subunit SecA (Escherichia coli (strain K12)) (P10408 whole entry): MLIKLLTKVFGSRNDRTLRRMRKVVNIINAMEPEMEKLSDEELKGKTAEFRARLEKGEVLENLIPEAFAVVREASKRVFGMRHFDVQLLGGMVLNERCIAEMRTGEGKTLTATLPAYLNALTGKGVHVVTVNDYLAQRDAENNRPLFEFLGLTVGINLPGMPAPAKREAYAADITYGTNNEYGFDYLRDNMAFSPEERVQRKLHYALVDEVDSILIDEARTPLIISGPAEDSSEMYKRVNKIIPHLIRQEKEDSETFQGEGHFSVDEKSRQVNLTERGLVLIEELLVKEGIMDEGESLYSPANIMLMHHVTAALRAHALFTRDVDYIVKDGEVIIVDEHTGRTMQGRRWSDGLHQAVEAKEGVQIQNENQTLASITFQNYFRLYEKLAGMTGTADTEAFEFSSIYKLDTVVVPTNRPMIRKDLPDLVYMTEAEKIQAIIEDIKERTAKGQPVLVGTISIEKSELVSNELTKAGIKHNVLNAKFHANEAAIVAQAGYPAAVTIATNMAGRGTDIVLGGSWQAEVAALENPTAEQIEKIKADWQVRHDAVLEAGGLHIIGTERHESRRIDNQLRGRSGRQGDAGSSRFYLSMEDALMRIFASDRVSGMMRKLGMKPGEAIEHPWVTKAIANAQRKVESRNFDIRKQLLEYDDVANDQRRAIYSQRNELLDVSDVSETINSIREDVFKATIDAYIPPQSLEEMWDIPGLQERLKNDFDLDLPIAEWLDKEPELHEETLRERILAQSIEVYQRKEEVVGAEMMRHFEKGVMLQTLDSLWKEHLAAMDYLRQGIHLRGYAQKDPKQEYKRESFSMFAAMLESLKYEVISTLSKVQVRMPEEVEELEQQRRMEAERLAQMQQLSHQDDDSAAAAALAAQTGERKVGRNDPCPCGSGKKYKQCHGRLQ

[3] = target: T2, Ubiquitin-activating enzyme e1, putative (Leishmania donovani (strain BPK282A1)) (UniProt E9BSI1); assay: Leishmania donovani Ubiquitin Activating Enzyme (LdE1); type: functional; design: scale not given: direction of the effect not stated beside the values; details: 30 µM
T2 sequence (whole entry): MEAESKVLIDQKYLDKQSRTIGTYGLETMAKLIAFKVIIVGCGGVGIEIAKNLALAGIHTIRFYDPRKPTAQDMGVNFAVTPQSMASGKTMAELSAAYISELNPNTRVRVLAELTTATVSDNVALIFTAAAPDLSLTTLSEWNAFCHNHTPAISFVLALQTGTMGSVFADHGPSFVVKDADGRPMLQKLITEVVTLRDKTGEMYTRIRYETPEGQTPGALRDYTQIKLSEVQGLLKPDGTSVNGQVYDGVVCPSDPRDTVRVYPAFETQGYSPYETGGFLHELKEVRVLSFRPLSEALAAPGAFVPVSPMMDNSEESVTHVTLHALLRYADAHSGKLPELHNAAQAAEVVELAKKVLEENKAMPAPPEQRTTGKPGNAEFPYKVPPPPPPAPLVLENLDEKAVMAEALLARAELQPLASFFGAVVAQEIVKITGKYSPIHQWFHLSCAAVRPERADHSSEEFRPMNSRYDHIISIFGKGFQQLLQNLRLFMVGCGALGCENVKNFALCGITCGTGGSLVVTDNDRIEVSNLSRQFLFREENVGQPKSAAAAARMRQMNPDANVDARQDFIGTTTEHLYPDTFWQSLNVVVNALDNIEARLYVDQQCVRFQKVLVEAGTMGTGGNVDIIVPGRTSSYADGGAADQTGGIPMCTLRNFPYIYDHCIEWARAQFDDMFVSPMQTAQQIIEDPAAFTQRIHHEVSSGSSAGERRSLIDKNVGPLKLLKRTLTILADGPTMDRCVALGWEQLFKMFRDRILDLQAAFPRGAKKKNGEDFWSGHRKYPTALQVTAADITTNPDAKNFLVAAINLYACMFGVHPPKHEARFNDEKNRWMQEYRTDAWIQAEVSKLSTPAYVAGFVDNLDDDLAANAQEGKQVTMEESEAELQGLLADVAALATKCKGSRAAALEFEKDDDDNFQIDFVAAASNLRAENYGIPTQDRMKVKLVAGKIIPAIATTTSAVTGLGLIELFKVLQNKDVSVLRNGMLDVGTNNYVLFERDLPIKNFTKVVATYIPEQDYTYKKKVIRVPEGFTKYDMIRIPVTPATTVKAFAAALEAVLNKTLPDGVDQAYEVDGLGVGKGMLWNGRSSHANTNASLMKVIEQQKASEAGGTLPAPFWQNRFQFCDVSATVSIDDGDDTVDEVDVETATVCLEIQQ

[4] = target: T3, Aspartate--tRNA(Asp/Asn) ligase (Mycobacterium tuberculosis (strain ATCC 25618 / H37Rv)) (UniProt P9WFW3); assay: Assay for Asp RNA synthetase-1 from Mycobacterium tuberculosis; type: functional; design: scale not given: direction of the effect not stated beside the values; details: 30 µM; further: in the data most compounds retested in dose-response had high values
T3 sequence (whole entry): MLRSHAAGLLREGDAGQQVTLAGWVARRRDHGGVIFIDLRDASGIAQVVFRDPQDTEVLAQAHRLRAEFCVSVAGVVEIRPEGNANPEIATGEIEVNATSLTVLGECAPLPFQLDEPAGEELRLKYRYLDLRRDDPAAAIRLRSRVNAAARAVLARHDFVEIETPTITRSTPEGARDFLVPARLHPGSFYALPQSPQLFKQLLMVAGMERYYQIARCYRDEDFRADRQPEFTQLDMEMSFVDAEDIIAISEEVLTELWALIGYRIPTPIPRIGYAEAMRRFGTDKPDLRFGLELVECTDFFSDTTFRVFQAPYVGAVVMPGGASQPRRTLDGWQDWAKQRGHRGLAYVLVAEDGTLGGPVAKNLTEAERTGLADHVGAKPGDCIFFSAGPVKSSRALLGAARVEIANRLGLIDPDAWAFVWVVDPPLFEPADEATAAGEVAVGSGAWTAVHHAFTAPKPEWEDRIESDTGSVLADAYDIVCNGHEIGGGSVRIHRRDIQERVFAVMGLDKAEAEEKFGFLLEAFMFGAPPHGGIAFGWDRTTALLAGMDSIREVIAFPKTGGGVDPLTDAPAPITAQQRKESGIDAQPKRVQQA

[5] = target: AMP-activated protein kinase, AMPK (Homo sapiens) (UniProt P54646+O43741+P54619+Q9UGJ0+Q9Y478+Q13131+Q9UGI9); assay: AMP-dependent Kinase enzyme assay. An in vitro enzyme assay that detects ADP turnover that is directly proportional to AMPK activity. This uses naive AMPK that is activated during the assay with MK-8722; type: functional; design: scale not given: direction of the effect not stated beside the values; details: 30 µM
[6] = target: Sialic acid-binding Ig-like lectin 9 (Homo sapiens) (UniProt Q9Y336); assay: Hs-Siglec9 ALPHAscreen SOP 20170721; design: scale not given: direction of the effect not stated beside the values; details: 10 µM
Chain of Sialic acid-binding Ig-like lectin 9 (Homo sapiens) (Q9Y336 whole entry): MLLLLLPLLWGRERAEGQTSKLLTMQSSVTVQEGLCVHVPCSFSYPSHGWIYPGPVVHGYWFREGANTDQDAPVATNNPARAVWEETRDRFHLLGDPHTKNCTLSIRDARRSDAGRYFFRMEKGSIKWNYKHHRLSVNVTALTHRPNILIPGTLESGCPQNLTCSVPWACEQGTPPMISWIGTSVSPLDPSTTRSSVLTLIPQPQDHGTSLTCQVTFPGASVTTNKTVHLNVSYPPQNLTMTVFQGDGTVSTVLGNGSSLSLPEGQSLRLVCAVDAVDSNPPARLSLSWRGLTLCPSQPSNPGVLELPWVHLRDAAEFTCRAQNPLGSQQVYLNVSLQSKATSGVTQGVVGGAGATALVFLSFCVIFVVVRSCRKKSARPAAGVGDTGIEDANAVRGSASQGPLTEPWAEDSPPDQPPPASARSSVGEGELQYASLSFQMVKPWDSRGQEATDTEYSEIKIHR

Trypanosoma cruzi = assay: Trypanosoma cruzi phosphomannomutase and mannose-1-phosphate guanylyltransferase assay; type: functional; design: scale not given: direction of the effect not stated beside the values; details: 10 µM
[7] = target: T4, Arginase-2, mitochondrial (Homo sapiens) (UniProt P78540); assay: in vitro enzyme assay to detect the production of urea directly proportional to the activity of Arginase II; type: functional; design: scale not given: in the data most compounds retested in dose-response had high values; details: 33.3 µM
T4 sequence (whole entry): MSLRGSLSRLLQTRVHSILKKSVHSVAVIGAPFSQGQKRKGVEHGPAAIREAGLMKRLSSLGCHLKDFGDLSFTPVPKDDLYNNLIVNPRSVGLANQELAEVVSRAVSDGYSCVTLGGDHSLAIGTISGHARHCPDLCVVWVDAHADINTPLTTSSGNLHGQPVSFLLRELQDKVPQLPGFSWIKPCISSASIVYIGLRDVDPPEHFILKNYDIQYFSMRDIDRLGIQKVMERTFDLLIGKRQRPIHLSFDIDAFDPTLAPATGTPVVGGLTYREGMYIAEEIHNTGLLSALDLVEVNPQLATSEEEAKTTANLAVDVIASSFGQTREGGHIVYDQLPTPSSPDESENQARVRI

[8] = target: T5, Proteasome subunit beta (Trypanosoma cruzi) (UniProt O96673); assay: Trypanosoma cruzi proteasome chymotrypsin-like activity (TcProtChymo) assay.; type: functional; design: scale not given: in the data most compounds retested in dose-response had high values; details: 9.37 µM
T5 sequence (whole entry): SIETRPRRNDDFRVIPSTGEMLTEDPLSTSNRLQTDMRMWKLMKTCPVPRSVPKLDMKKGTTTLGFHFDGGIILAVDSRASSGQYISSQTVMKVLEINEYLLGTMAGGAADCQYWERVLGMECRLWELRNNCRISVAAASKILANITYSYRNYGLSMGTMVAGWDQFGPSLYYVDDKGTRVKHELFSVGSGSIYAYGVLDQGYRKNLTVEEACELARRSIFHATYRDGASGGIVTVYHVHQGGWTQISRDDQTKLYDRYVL

Homo sapiens = species: Homo sapiens; assay: To identify inhibition of the IFN signalling (Jak-Stat) pathway via expression of an eGFP reporter gene under the control of an IFN-stimulated response element (ISRE) containing MxA promoter.; type: functional; design: scale not given: direction of the effect not stated beside the values; details: 30 µM
[9] = target: Shiga toxin 2 (Escherichia coli O157:H7) (UniProt P09385+P09386); assay: E. coli 0.157:H7 Shiga Toxin SOP - stx2 screening assay; type: functional; design: scale not given: direction of the effect not stated beside the values; details: 30 µM
[10] = target: T6, Tyrosyl-tRNA synthetase, putative (Trypanosoma cruzi (strain CL Brener)) (UniProt Q4DSP6); assay: Trypanosoma cruzi tyrosyl tRNA synthetase (TcYRS) _High Tyrosine SOP; type: functional; design: scale not given: in the data most compounds retested in dose-response had high values; details: 30 µM
T6 sequence (whole entry): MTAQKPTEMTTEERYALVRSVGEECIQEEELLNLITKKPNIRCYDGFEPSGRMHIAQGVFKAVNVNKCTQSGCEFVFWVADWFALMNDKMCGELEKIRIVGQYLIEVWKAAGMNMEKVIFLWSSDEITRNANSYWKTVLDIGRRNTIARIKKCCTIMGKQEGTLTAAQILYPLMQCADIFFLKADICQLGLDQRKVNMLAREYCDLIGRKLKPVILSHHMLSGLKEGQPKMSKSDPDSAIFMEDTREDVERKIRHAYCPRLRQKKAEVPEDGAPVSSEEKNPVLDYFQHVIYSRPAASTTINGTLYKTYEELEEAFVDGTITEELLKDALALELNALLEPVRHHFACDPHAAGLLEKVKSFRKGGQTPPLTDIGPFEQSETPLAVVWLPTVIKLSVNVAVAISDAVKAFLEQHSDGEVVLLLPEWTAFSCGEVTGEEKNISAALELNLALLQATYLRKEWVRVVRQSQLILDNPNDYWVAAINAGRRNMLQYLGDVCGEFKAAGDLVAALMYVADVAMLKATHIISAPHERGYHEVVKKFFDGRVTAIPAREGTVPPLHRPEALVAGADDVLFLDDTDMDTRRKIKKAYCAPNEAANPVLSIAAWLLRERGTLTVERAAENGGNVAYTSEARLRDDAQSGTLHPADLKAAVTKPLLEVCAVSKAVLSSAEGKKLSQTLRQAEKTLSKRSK

[11] = target: T6, Tyrosyl-tRNA synthetase, putative (Trypanosoma cruzi (strain CL Brener)); assay: Trypanosoma cruzi tyrosyl tRNA synthetase (TcYRS) SOP; type: functional; design: scale not given: direction of the effect not stated beside the values; details: 30 µM
[12] = target: Chromo domain-containing protein 1 (Saccharomyces cerevisiae (strain ATCC 204508 / S288c) (Baker's yeast)) (UniProt P32657); assay: ScCHD-1 Enzyme Inhibition Assay; type: functional; design: scale not given: in the data most compounds retested in dose-response had high values; details: 30 µM
Chain of Chromo domain-containing protein 1 (Saccharomyces cerevisiae (strain ATCC 204508 / S288c) (Baker's yeast)) (P32657 whole entry, the tested form may be a part): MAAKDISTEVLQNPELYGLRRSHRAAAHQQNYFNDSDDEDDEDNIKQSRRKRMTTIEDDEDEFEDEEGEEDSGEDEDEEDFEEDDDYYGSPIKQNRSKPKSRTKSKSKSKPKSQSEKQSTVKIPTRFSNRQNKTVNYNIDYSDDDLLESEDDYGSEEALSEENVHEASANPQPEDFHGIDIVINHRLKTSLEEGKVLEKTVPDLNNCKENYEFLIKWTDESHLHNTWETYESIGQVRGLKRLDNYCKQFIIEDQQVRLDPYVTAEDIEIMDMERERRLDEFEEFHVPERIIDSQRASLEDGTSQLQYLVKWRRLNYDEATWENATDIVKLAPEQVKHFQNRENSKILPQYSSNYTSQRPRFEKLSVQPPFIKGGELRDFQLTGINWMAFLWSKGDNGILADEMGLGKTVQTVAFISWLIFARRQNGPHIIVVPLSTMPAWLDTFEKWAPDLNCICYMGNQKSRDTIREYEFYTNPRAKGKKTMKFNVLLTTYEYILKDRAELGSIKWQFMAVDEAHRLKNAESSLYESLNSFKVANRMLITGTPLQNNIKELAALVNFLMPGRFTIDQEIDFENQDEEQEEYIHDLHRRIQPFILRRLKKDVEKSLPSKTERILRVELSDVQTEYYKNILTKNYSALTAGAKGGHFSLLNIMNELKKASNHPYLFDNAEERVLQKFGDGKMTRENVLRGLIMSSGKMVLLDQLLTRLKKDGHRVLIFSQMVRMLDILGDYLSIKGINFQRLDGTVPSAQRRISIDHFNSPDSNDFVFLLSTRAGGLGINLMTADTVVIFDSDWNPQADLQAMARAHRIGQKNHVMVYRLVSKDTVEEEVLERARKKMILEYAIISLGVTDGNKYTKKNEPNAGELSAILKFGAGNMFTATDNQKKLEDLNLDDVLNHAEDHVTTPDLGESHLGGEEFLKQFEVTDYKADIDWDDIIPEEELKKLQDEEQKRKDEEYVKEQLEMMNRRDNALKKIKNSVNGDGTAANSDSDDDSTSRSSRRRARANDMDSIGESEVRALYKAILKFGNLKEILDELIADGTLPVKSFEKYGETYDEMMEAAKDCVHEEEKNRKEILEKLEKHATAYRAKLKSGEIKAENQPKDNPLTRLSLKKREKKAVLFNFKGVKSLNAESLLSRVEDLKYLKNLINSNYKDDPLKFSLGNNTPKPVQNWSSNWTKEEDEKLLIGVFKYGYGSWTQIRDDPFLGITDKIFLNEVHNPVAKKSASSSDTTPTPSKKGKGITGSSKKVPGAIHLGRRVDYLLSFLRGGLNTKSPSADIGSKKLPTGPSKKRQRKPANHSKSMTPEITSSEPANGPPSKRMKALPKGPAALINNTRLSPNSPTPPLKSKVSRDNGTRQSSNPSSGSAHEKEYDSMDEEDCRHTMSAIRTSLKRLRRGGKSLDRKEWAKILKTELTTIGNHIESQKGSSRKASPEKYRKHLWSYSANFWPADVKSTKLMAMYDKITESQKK

N/A = assay: Trypanosoma cruzi proteasome luciferase counter-screen; type: functional; design: scale not given: direction of the effect not stated beside the values; details: 9.37 µM

SMILES	PXC50 ([1]; BOTTOM -4.203249798, HILLSLOPE 1.160005452, MAX_EFFECT 61.75908222, TOP 67.85944211)	Percent Effect [2]	Percent Effect [3]	Percent Effect [4]	Percent Effect [5]	Percent Effect [6]	Percent Effect (Trypanosoma cruzi)	Percent Effect [7]	Percent Effect [8]	Percent Effect (Homo sapiens)	Percent Effect [9]	Percent Effect [10]	Percent Effect [11]	Percent Effect [12]	Percent Effect (N/A)	PXC50 ([1]; MAX_EFFECT 39.40455342)	PXC50 ([1]; MAX_EFFECT 41.30434783)	PXC50 ([1]; MAX_EFFECT 46.2585034)
Clc1cc(Cl)cc(CNCCc2ccccc2)c1	3.6	–	–	–	–	–	–	–	–	–	–	–	–	–	–	–	–	–
Cc1nc(CN2CCOCC3(CCN(c4ncccn4)C3)C2)cs1 (configuration not stated)	–	-4.37%	10.8%	2.24%	2.91%	-0.742%	1.17%	3.75%	6.68%	-5.73%	-14.6%	13.9%	11%	-4.52%	–	–	–	–
CC(C)=CCN1C[C@H]2CC[C@@H]1CN(C(=O)c1c[nH]c(=O)c(Cl)c1)C2	–	-4.07%	5.48%	4.22%	2.02%	1.06%	-5.16%	-8.38%	35.6% and 31.4% and 37.8%	7.03%	-38%	6.25%	13.6%	-2.95%	18.4% and 17.9%	–	–	–
COc1cccc(CC(C)NC(=O)NCc2ccn(C)c2)c1 (configuration not stated)	–	–	–	–	–	–	–	–	–	–	–	–	–	–	–	< 4	< 4	< 4
Cc1noc(C)c1CN1CC[C@H]2C[C@@H](c3ccncn3)O[C@@H]2C1	–	-2.74%	8.11%	-3.25%	5.49%	1.24%	5.57%	-2.87%	14.2%	17.1%	5.98%	2.16%	17.9%	2.76%	–	–	–	–
COc1ccc2c(ccn2CCN)c1	–	-4.08%	-49.3%	-3.77%	-2.79%	5.94%	-0.982%	0.176%	6.65%	19%	-17.9%	7.41%	10.3%	-4.41%	–	–	–	–
